# About 83,000 compounds went through this panel and 20% of them were active in at least one assay; those are over-represented in the sample as a whole.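 The test compound was applied at a single concentration to cells in 96-well plates for 48 hours, and percent growth was recorded.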 Calls of active or inactive are those of the source. How the source made its calls: active means growth percent below 10; inactive means the rest.
# Legend:
# Experiment in all cases: NCI-60 one-dose screen, 48 h (100 = growth as untreated, 0 = no growth, -100 = all killed)
# [1] = tested on: DU-145 prostate; details: 10 µM unless noted
# [2] = tested on: K-562 leukemia; details: 10 µM unless noted
# [3] = tested on: MALME-3M melanoma; details: 10 µM unless noted
# [4] = tested on: RXF 393 renal; details: 10 µM unless noted
# [5] = tested on: SF-295 CNS; details: 10 µM unless noted
# [6] = tested on: UACC-257 melanoma; details: 10 µM unless noted
# [7] = tested on: SNB-19 CNS; details: 10 µM unless noted
# [8] = tested on: SK-MEL-5 melanoma; details: 10 µM unless noted
# [9] = tested on: LOX IMVI melanoma; details: 10 µM unless noted
# [10] = tested on: SK-MEL-2 melanoma; details: 10 µM unless noted
# [11] = tested on: ACHN renal; details: 10 µM unless noted
# [12] = tested on: HL-60(TB) leukemia; details: 10 µM unless noted
# [13] = tested on: CCRF-CEM leukemia; details: 10 µM unless noted
# [14] = tested on: MOLT-4 leukemia; details: 10 µM
# [15] = tested on: OVCAR-8 ovarian; details: 10 µM unless noted
# [16] = tested on: IGROV1 ovarian; details: 10 µM
# [17] = tested on: OVCAR-3 ovarian; details: 10 µM unless noted
# [18] = tested on: NCI/ADR-RES ovarian; details: 10 µM unless noted
# [19] = tested on: T-47D breast; details: 10 µM unless noted
# [20] = tested on: HCC-2998 colon; details: 10 µM unless noted
SMILES,growth [1],growth [2],growth [3],growth [4],growth [5],growth [6],growth [7],growth [8],growth [9],growth [10],growth [11],growth [12],growth [13],growth [14],growth [15],growth [16],growth [17],growth [18],growth [19],growth [20]
COC1=CC(=O)OC(CCc2ccc3c(c2)OCO3)C1 (configuration not stated),122% (inactive),122% (inactive),136% (inactive),70.2% (inactive),116% (inactive),97.8% (inactive),103% (inactive),102% (inactive),98.5% (inactive),97.4% (inactive),107% (inactive),113% (inactive),85.4% (inactive),121% (inactive),96.1% (inactive),116% (inactive),122% (inactive),120% (inactive),94.7% (inactive),132% (inactive)
O=[N+]([O-])c1ccc(F)c([N+](=O)[O-])c1F,115% (inactive),11.1% (inactive),96% (inactive),109% (inactive),104% (inactive),103% (inactive),115% (inactive),103% (inactive),102% (inactive),93.7% (inactive),113% (inactive),92.2% (inactive),61.7% (inactive),58% (inactive),104% (inactive),105% (inactive),103% (inactive),109% (inactive),96.6% (inactive),105% (inactive)
COc1cc(/C=C\c2cc(OC)c(OC)c(OC)c2)cc(N/C=C\C(=O)c2ccc(OC(F)(F)F)cc2)c1OC,14.4% (inactive),4.67% (active),,,9.29% (active),51.1% (inactive),74.6% (inactive),27.6% (inactive),33.4% (inactive),-13.4% (active),43% (inactive),11% (inactive),8.99% (active),34.6% (inactive),30% (inactive),48.3% (inactive),-8.54% (active),5.87% (active),37.9% (inactive),

# — PubChem BioAssay (NCI)
